This is part of a sample that, as a whole, favours compounds with a hit. Of some 83,000 tested, about 20% had one in any assay.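 Cells were grown in 96-well plates and exposed to the test compound at a single concentration for 48 hours; results are reported as percent growth, with values below 10 considered active.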 Active and inactive are the calls of the source.
How the values were obtained:
Assay in all cases: NCI-60 one-dose screen, 48 h (100 = growth as untreated, 0 = no growth, -100 = all killed)
Conditions in all cases: 10 µM unless noted
[1] = tested on: NCI-H23 lung
[2] = tested on: NCI-H226 lung
[3] = tested on: NCI-H322M lung
[4] = tested on: HOP-62 NSCLC
[5] = tested on: NCI-H460 lung
[6] = tested on: HOP-92 NSCLC
[7] = tested on: NCI-H522 lung
[8] = tested on: A549/ATCC NSCLC
[9] = tested on: 786-0 renal
[10] = tested on: COLO 205 colon
[11] = tested on: DU-145 prostate
[12] = tested on: K-562 leukemia
[13] = tested on: MALME-3M melanoma
[14] = tested on: MDA-MB-231 breast
[15] = tested on: RXF 393 renal
[16] = tested on: SF-268 CNS
[17] = tested on: SF-295 CNS
[18] = tested on: SF-539 CNS
[19] = tested on: UACC-257 melanoma
[20] = tested on: M14 melanoma

Measured: growth

CN1CCN(c2ccc(-c3cc4c(Nc5ccc(F)c(Cl)c5)ncnn4c3)cn2)CC1
inactive: [1] 102% | [2] 97.7% | [3] 74.7% | [4] 106% | [5] 16.1% | [6] 107% | [7] 98.6% | [8] 85.2% | [9] 100% | [10] 105% | [11] 58.1% | [12] 11.7% | [13] 50.3% | [14] 77.3% | [15] 101% | [16] 98.7% | [17] 103% | [18] 68% | [19] 105% | [20] 83.8%

CCOC(=O)C1=C(N)Oc2c(sc3c(C)cccc23)C1c1ccc(Cl)cc1 (stereo not given)
active: [12] 9.65% | [15] -7.89% | [17] 4.92% | [18] 6.36%
inactive: [1] 28.2% | [2] 32.9% | [3] 47.3% | [4] 31.8% | [5] 13.1% | [6] 85% | [7] 23% | [8] 46.2% | [9] 35.7% | [10] 20.3% | [11] 21.6% | [13] 36.1% | [14] 49.8% | [16] 55.5% | [19] 63.4% | [20] 20.6%

NCCCNc1nc2ccccc2c2c(=O)c3cc(F)cc(Cl)c3sc12
active: [5] -74% | [12] -17.7%
inactive: [1] 95.5% | [2] 88.9% | [3] 87.7% | [4] 92.6% | [6] 70.4% | [7] 92.9% | [8] 79.1% | [9] 86.3% | [10] 106% | [11] 64.1% | [13] 106% | [14] 51.4% | [15] 73.6% | [16] 79.9% | [17] 102% | [18] 83% | [19] 114% | [20] 90.4%

NS(=O)(=O)c1ccc(N=Nc2ccc(-c3nn4cc(-c5ccccc5)nc4s3)cc2)cc1
inactive: [1] 97.1% | [2] 99.9% | [3] 103% | [4] 83% | [5] 113% | [6] 105% | [7] 89.9% | [8] 96.9% | [9] 94.6% | [10] 100% | [11] 108% | [12] 93.5% | [13] 105% | [14] 107% | [15] 111% | [16] 101% | [17] 96.5% | [18] 97.6% | [19] 99.8% | [20] 96.6%

O=C(Nc1nc2ccc(F)cc2s1)c1cccnc1Nc1ccc(Cl)cc1Cl
active: [1] 7.18% | [3] 3.83% | [5] 5.22% | [6] -6.79% | [10] 2.35% | [12] 4.08% | [13] -15.9% | [17] 4.3%
inactive: [2] 52.6% | [4] 63.5% | [7] 31.8% | [8] 17% | [9] 45.8% | [11] 30% | [14] 34.5% | [15] 44.4% | [16] 28.9% | [18] 43.1% | [19] 28.1% | [20] 37%

CCCCCCN(CCCCCC)c1ccc(/C=C2/SC(=O)NC2=O)c(C)c1
inactive: [1] 76.5% | [2] 104% | [3] 87% | [4] 110% | [5] 81.3% | [6] 13.9% | [7] 77.4% | [8] 73.2% | [9] 77.6% | [10] 109% | [11] 102% | [12] 65.2% | [13] 72.9% | [14] 111% | [15] 101% | [16] 89.5% | [17] 65.6% | [18] 117% | [19] 103% | [20] 90.1%

Oc1ccc(C#CCOc2ccccc2)cc1CNCCN(Cc1ccccn1)Cc1ccccn1
inactive: [1] 16.7% | [3] 13.6% | [4] 13.3% | [6] 42.5% | [10] 13% | [11] 28.6% | [13] 25.2% | [14] 47% | [15] 16% | [16] 13% | [18] 11.3% | [19] 15.4%
active: [2] 8.23% | [5] 5.58% | [7] 9.5% | [8] 8.12% | [9] 5.55% | [12] 8.65% | [17] 4.52% | [20] 6.22%

CN(C)c1ccc2nc3ccc(=[N+](C)C)c([N+](=O)[O-])c-3sc2c1
active: [1] 9.52% | [13] 9.75% | [14] 2.84% | [17] -1.42% | [20] 9.93%
inactive: [2] 73.2% | [3] 42.2% | [4] 64.2% | [5] 25.3% | [6] 38.7% | [7] 16.3% | [8] 26.3% | [9] 31.9% | [10] 20.3% | [11] 54% | [12] 23.8% | [15] 79.7% | [16] 33.4% | [18] 36.6% | [19] 12.8%

O=C(Nc1ccc(Cl)cc1F)c1cc(Cl)ccc1O
active: [1] -20% | [2] -9.16% | [3] -11.1% | [4] 7.55% | [5] -5.39% | [6] -21.7% | [7] -3.15% | [8] 7.91% | [9] -0.322% | [12] 4.51% | [13] -32.2% | [14] -34.5% | [15] -12.7% | [16] 7.67% | [17] -69.5% | [18] 4.82% | [19] -17.9% | [20] -12.3%
inactive: [10] 22.2% | [11] 12.5%

COc1cc(C2CC(c3ccc(N(C)C)cc3)=NN2C(C)=O)cc(OC)c1OC (stereo not given)
active: [7] -5.66% | [11] 2.14% | [15] -17.7% | [18] -21.4%
inactive: [1] 31.2% | [2] 79.6% | [3] 44.2% | [4] 47.8% | [5] 10.8% | [6] 60.7% | [8] 51.2% | [9] 24.1% | [10] 19.2% | [12] 17.6% | [13] 37.9% | [14] 56.3% | [16] 35% | [17] 12.1% | [19] 56.5% | [20] 19.4%

C[C@]12CC[C@@H]3c4cc(OC(F)F)c(OS(N)(=O)=O)cc4CC[C@H]3[C@@H]1CC[C@@H]2OS(N)(=O)=O
inactive: [1] 36.2% | [2] 93.2% | [3] 65.7% | [4] 44.4% | [5] 15.1% | [6] 57.3% | [7] 45.7% | [8] 43.5% | [9] 67.5% | [10] 116% | [11] 42.1% | [12] 16.8% | [13] 41% | [14] 54% | [15] 42.1% | [16] 49.7% | [17] 27.3% | [18] 26% | [19] 62.2% | [20] 31.1%

O=c1[nH][n+](-c2ccc(Br)cc2)no1
inactive: [1] 88.8% | [2] 72.5% | [3] 72.2% | [4] 75.5% | [5] 28.3% | [6] 84.1% | [7] 49.3% | [8] 48.1% | [9] 59% | [10] 56.2% | [11] 57.9% | [12] 10.9% | [13] 60.3% | [14] 68.7% | [15] 105% | [16] 32.8% | [17] 21.3% | [19] 55% | [20] 74%
active: [18] 7.06%

Nc1nc2ccccc2c2c(=O)c3cc(F)ccc3sc12
inactive: [1] 87.3% | [2] 94.5% | [3] 99.2% | [4] 108% | [5] 103% | [6] 80.8% | [7] 98.1% | [8] 104% | [9] 97.4% | [10] 110% | [11] 104% | [12] 107% | [13] 96.5% | [14] 100% | [15] 104% | [16] 103% | [17] 100% | [18] 104% | [19] 104% | [20] 99.6%

CNCCCNc1nc2ccccc2c2c(=O)c3cc(OC)ccc3sc12
active: [5] 5.64% | [10] -1.42% | [12] -20.3%
inactive: [1] 79.6% | [2] 95.6% | [3] 85.7% | [4] 80.2% | [6] 52.4% | [7] 85.7% | [8] 76.1% | [9] 79.1% | [11] 65.4% | [13] 99.4% | [14] 20% | [15] 63.7% | [16] 77.4% | [17] 94.7% | [18] 66.4% | [19] 99.1% | [20] 29.9%

CCOc1ccc2nc(SCc3nc4n(n3)S(=O)(=O)c3ccccc3N4C)sc2c1
active: [4] -42.9% | [6] -14% | [9] -33.3% | [15] 7.23% | [17] 6.74% | [18] 8.46% | [20] 5.88%
inactive: [1] 13.2% | [2] 32% | [3] 38.6% | [5] 38.2% | [7] 22.6% | [8] 24% | [10] 23.3% | [11] 25.3% | [12] 34.8% | [13] 10.1% | [14] 10.5% | [16] 25.9% | [19] 24.4%

COc1ccc(-c2nc3sc(-c4ccc(Cl)cc4)cn3n2)cc1
active: [5] -39.3% | [8] -30.3% | [9] -75.8%
inactive: [1] 58.5% | [2] 50.1% | [3] 17.8% | [4] 39.6% | [6] 21.5% | [7] 61% | [10] 52.5% | [11] 80.7% | [12] 61.5% | [13] 50.8% | [14] 13.3% | [15] 59% | [16] 65.1% | [17] 24.2% | [18] 15.4% | [19] 84.6% | [20] 91.1%

Reference: PubChem BioAssay (NCI)
